This note sets out measurements from PubChem BioAssay (NCATS).

Structures are written as SMILES. Values joined by “and” are separate entries in the source; they are usually repeats but may differ in a detail not shown here. Equal values may be shown once. Records with an inconclusive call do not appear. Active and inactive are the calls of the source. Calls follow the shape of the dose curve; as a rule, active = well fitted cell-killing curve with a large enough effect in the repeat runs; inconclusive = weak or mixed curves; inactive = flat fitted curve, though single readings scatter.
% is scaled to controls: 0 for no effect and ±100 for the full control effect; potency is read from the fitted curve at half-maximal effect.

This test in a line: qHTS assay for small molecule agonists of the antioxidant response element (ARE) signaling pathway measured by Nrf2-dependant transcriptional activity - cell viability counter screen (AID 720653). The following applies: ARE-bla HepG2 viability, CellTiter-Glo ATP luminescence, 16 h; max response: active compounds read low. From the text:
National Center for Advancing Translational Sciences [NCATS] NIH Chemical Genomics Center [NCGC] U.S. Environmental Protection Agency [EPA] National Institutes of Environmental Health Sciences [NIEHS] National Toxicology Program [NTP] Assay Overview: Oxidative stress has been implicated in the pathogenesis of a variety of diseases ranging from cancer to neurodegeneration. The antioxidant response element (ARE) signaling pathway plays an important role in the amelioration of oxidative stress. The CellSensor ARE-bla HepG2 cell line (Invitrogen) can be used for analyzing the Nrf2/antioxidant response signaling pathway. Nrf2 (NF-E2-related factor 2) and Nrf1 are transcription factors that bind to AREs and activate these genes. The CellSensor ARE-bla HepG2 cell line contains a beta-lactamase reporter gene under control of the Antioxidant Response Element (ARE) stably integrated into HepG2 cells. The activation of the report gene under culture conditions can be detected by fluorescence intensity. The cytotoxicity of the compounds against the ARE-bla HepG2 cell line was quantified by measuring the intracellular ATP content.
Assay Protocol Summary: ARE-bla HepG2 cells were dispensed at 2,000 cells/5 ul/well in 1536-well black wall/clear bottom plates using a Multidrop Combi (ThermoFisher Scientific, Waltham, MA) dispenser. After the assay plates were incubated at 37C/5% CO2 for 5 hrs, 23 nL of compounds dissolved in DMSO, positive controls or DMSO only was transferred to the assay plate by a pintool work station (Kalypsys, San Diego, CA). The plates were incubated at 37C/5% CO2 for 16 hrs. After 1 uL of LiveBLAzer B/G FRET substrate was added using a Flying Reagent Dispenser (FRD) (Aurora Discovery, San Diego, CA), the assay plates were incubated at room temperature for 2 hrs. The fluorescence intensity was measured by an Envision (PerkinElmer, Shelton, CT) plate reader. Cell viability using CellTiter Glo viability assay (Promega, Madison, WI) was also measured by adding 4 ul/well of CellTiter-Glo reagent into the same assay plate using a FRD. After 30 min incubation at room temperature, the luminescence intensity in the plates was measured using a ViewLux (PerkinElmer) plate reader.
Background: Quantitative high-throughput screening tests each substance at several concentrations.
With `O=c1cc(-c2ccccc2)oc2ccccc12`, the max response was -6.91% (inactive) and -11.5% (inactive).

For `C=CCCCCCCCCC(=O)O`, the max response was 1.06% (inactive).

For the molecule `C#C[C@]1(O)CC[C@H]2[C@@H]3CCc4cc(O)ccc4[C@H]3CC[C@@]21C`, the max response is 6.34% (inactive) and 7.49% (inactive).

For `CCCCCCCCCCCCCCCCCC(=O)O`, the max response was -2.11% (inactive) and 6.03% (inactive) and 17.1% (inactive).

For `Nc1ccc(O)c([N+](=O)[O-])c1`, the max response was -1.19% (inactive) and -1.35% (inactive).

With `Oc1ccccc1O`, the max response was -28.6% (inactive).

With `NCCO`, the max response is 3.76% (inactive).

`CC(C)NCC(O)COc1cccc2ccccc12` (stereo not drawn): the max response was -11.2% (inactive) and -5.42% (inactive).

As to `Nc1ccc(O)c(C(=O)O)c1`, the max response is -2.51% (inactive) and -1.43% (inactive).

For the molecule `CN(C)c1ccc(N=NS(=O)(=O)O)cc1`, the max response was -12.4% (inactive) and -28.6% (inactive).

As for `O=C(Nc1ccccc1)c1cc([N+](=O)[O-])ccc1Cl`, the max response is -18.4% (inactive).

Consider `CCCOC(=O)c1ccc(O)cc1`, for which the max response was -5.7% (inactive) and -1.43% (inactive) and -2.37% (inactive).

For `COc1cc(CNC(=O)CCCC/C=C/C(C)C)ccc1O`, the max response was -7.9% (inactive) and -5.74% (inactive).

`S=c1[nH]c2ccccc2s1`: the max response was -14.2% (inactive) and -2.08% (inactive).

As for `O=C(O)c1ccccc1Nc1cccc(C(F)(F)F)c1`, the max response was 0.398% (inactive).

With `CN(C)c1ccc(C(=C2C=CC(=[N+](C)C)C=C2)c2ccccc2)cc1`, the Potency is 6.31 µM (active).

Take `O=C(O)c1cc(O)c(O)c(O)c1`: the max response was -28.5% (inactive).

Turning to `CN1[C@@H]2CC[C@H]1CC(OC(=O)C(CO)c1ccccc1)C2` (stereo partly drawn), the max response is -6.68% (inactive).

In the case of `O=C(O)/C=C\C(=O)O`, the max response was -4.39% (inactive).

Turning to `O=C(OCc1ccccc1)c1ccccc1`, the max response was -0.23% (inactive).

Turning to `CC(C)OC(=O)c1cc(C(=O)OC(C)C)cc([N+](=O)[O-])c1`, the max response was -4.4% (inactive).

With `Nc1nc2ccc([N+](=O)[O-])cc2s1`, the max response is -4.37% (inactive).

As to `Nc1ccc([N+](=O)[O-])cc1O`, the max response was -6.11% (inactive) and -12.4% (inactive).

Consider `c1ccc2sc(SSc3nc4ccccc4s3)nc2c1`, for which the max response is -3.31% (inactive) and 10.5% (inactive).

Turning to `Nc1cc(-c2ccncc2)c[nH]c1=O`, the max response is -1.18% (inactive).

For the molecule `CN1CCC[C@H]1c1cccnc1`, the max response was -4.29% (inactive) and -4.16% (inactive).

`COc1cc(/C=C/C(=O)CC(=O)/C=C/c2ccc(O)c(OC)c2)ccc1O`: the max response is -2.44% (inactive).

Regarding `N=C1N=C(N)c2cc3ccccc3cc21`, the max response is -12.6% (inactive).

Turning to `O=C(O)[C@H](O)[C@@H](O)[C@H](O)[C@H](O)CO`, the max response was 21% (inactive).

For `CCCCCCCCCCCCCCCC(=O)OC(C)C`, the max response was -10.7% (inactive).

Regarding `c1cnc2c(c1)ccc1cccnc12`, the max response was -9.05% (inactive).

Regarding `CN(C)CCC(c1ccc(Cl)cc1)c1ccccn1` (stereo not drawn), the max response was -2.73% (inactive).

Take `CC1(C)S[C@@H]2[C@H](NC(=O)[C@H](N)c3ccccc3)C(=O)N2[C@H]1C(=O)O`: the max response is -0.498% (inactive).
